By AC50 is commonly meant the concentration at which the activity in the assay is half-maximal.

Activity calls are given as the source filed them. The calls were made as follows: active = hit-call score of the fitted dose curve at least 0.9, where 1 is the maximum; inactive = score below 0.9.

Read-out in test [1]: Urokinase-type plasminogen activator receptor (uPAR), PLAUR (gene 5329)
The experiment in a line: BSK_4H_uPAR: BioMAP Diversity Plus: 4H Assay for Urokinase-type plasminogen activator receptor (uPAR) Biomarker Activity (AID 2283030). Conditions: primary human endothelial cells (HUVEC); actives raise or lower the signal. The essentials: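 Endpoint derived via bidirectional curve fitting against DMSO baseline; readout was ELISA detection of uPAR on umbilical vein endothelial cells at 24 h post-treatment, with SRB-stained parallel cultures assessing cytotoxicity.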

Read-out in test [2]: Vascular endothelial growth factor receptor 2 (Homo sapiens) (UniProt P35968)
The experiment in a line: BSK_4H_VEGFRII: BioMAP Diversity Plus: 4H Assay for Vascular endothelial growth factor receptor 2 (VEGFR2) Biomarker Activity (AID 2283031). Conditions: primary human endothelial cells (HUVEC); actives raise or lower the signal. The essentials: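 In this multiplexed HUVEC system, biomarker ELISA was performed after 24 h chemical exposure. Parallel SRB staining (TCA fixation, 560 nm) tracked cytotoxicity; DMSO served as baseline.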

Read-out in test [3]: Human Leukocyte Antigen - DR isotype (HLADR), HLA-DRA (gene 3122)
The experiment in a line: BSK_BE3C_HLADR: BioMAP Diversity Plus: BE3C Assay for Human Leukocyte Antigen - DR isotype (HLADR) Biomarker Activity (AID 2283032). Conditions: primary human bronchial epithelial cells; actives raise or lower the signal. The essentials: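 ELISA read-out of HLA-DR on human lung bronchial epithelial primary cells, measured 24 h post-dosing. Both increases and decreases were scored relative to DMSO vehicle.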

Read-out in test [4]: Vascular cell adhesion molecule 1 (VCAM1), VCAM1 (gene 7412)
The experiment in a line: BSK_4H_VCAM1: BioMAP Diversity Plus: 4H Assay for Vascular cell adhesion molecule 1 (VCAM1) Biomarker Activity (AID 2283033).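 As to outcome: cell-surface VCAM-1 protein measured by ELISA.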 Conditions: primary human endothelial cells (HUVEC); actives raise or lower the signal. The essentials:
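ELISA read-out of VCAM-1 on human umbilical vein endothelium 24 hours after chemical dosing; gain or loss of signal was fitted relative to DMSO, with sulforhodamine B staining of parallel cultures flagging overt cytotoxicity.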

Read-out in test [5]: Interferon-gamma inducible Protein 10 (IP10), CXCL10 (gene 3627)
The experiment in a line: BSK_BE3C_IP10: BioMAP Diversity Plus: BE3C Assay for Interferon-gamma inducible Protein 10 (IP10) Biomarker Activity (AID 2283034). Conditions: primary human bronchial epithelial cells; actives raise or lower the signal. The essentials: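 Chemical is dosed onto human lung bronchial epithelial primary cells, cultures are incubated 24 h, and IP-10 is then quantified by ELISA. Gain or loss of signal is fitted in both directions relative to DMSO.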

Read-out in test [6]: Monokine induced gamma interferon (MIG), CXCL9 (gene 4283)
The experiment in a line: BSK_BE3C_MIG: BioMAP Diversity Plus: BE3C Assay for Monokine induced gamma interferon (MIG) Biomarker Activity (AID 2283035). Conditions: primary human bronchial epithelial cells; actives raise or lower the signal. The essentials: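 Primary human bronchial epithelial cells treated for 24 h; MIG levels measured by ELISA, fitted bidirectionally versus DMSO. Parallel SRB total-protein staining assessed cytotoxicity.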

Read-out in test [7]: Transforming growth factor beta 1 (TGFb1), TGFB1 (gene 7040)
The experiment in a line: BSK_BE3C_TGFb1: BioMAP Diversity Plus: BE3C Assay for Transforming growth factor beta 1 (TGFb1) Biomarker Activity (AID 2283036;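 as to outcome: TGF-b1 protein level measured by ELISA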). Conditions: primary human bronchial epithelial cells; actives raise or lower the signal. The essentials: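 Primary human lung bronchial epithelial cells; compound exposure 24 h; TGF-b1 by ELISA; bidirectional fit, DMSO baseline. Parallel SRB total-protein staining for cytotoxicity.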

Read-out in test [8]: urokinase plasminogen activator (uPA), PLAU (gene 5328)
The experiment in a line: BSK_BE3C_uPA: BioMAP Diversity Plus: BE3C Assay for urokinase plasminogen activator (uPA) Biomarker Activity (AID 2283038).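 Also: uPA protein level quantified by ELISA in cell cultures; uPA read one day after compound addition.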 Conditions: primary human bronchial epithelial cells; actives raise or lower the signal. The essentials: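 Using confluent primary human lung bronchial epithelial cultures, we dosed chemicals, waited 24 h, then ran a uPA ELISA, fitting bidirectionally against DMSO.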

Read-out in test [9]: Urokinase-type plasminogen activator receptor (uPAR), PLAUR (gene 5329)
The experiment in a line: BSK_BE3C_uPAR: BioMAP Diversity Plus: BE3C Assay for Urokinase-type plasminogen activator receptor (uPAR) Biomarker Activity (AID 2283039).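 Also: cells exposed to compound for one day before measurement.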 Conditions: primary human bronchial epithelial cells; actives raise or lower the signal. The essentials:
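Human bronchial epithelial primary cells; chemical exposure 24 h; uPAR by ELISA; bidirectional fit vs DMSO control.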

Read-out in test [10]: Interleukin-6 (IL6), IL6 (gene 3569)
The experiment in a line: BSK_CASM3C_IL6: BioMAP Diversity Plus: CASM3C Assay for Interleukin-6 (IL6) Biomarker Activity for (AID 2283040). Conditions: primary human coronary artery smooth muscle cells; actives raise or lower the signal.

Read-out in test [11]: Tissue plasminogen activator (tPA), PLAT (gene 5327)
The experiment in a line: BSK_BE3C_tPA: BioMAP Diversity Plus: BE3C Assay for Tissue plasminogen activator (tPA) Biomarker Activity (AID 2283041).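 As to outcome: tPA level quantified by ELISA one day after compound addition.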 Conditions: primary human bronchial epithelial cells; actives raise or lower the signal. The essentials:
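Primary human lung bronchial epithelial cultures receive test chemical; after 24 h, tPA is quantified by ELISA, and gain or loss of signal is fitted bidirectionally relative to DMSO baseline.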

Read-out in test [12]: Interleukin-8 (IL8), CXCL8 (gene 3576)
The experiment in a line: BSK_CASM3C_IL8: BioMAP Diversity Plus: CASM3C Assay for Interleukin-8 (IL8) Biomarker Activity (AID 2283042).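 Also: IL-8 protein level quantified by ELISA.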 Conditions: primary human coronary artery smooth muscle cells; actives raise or lower the signal.

Read-out in test [13]: Human Leukocyte Antigen - DR isotype (HLADR), HLA-DRA (gene 3122)
The experiment in a line: BSK_CASM3C_HLADR: BioMAP Diversity Plus: CASM3C Assay for Human Leukocyte Antigen - DR isotype (HLADR) Biomarker Activity (AID 2283043).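 Also: cell-surface HLA-DR protein level quantified by ELISA.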 Conditions: primary human coronary artery smooth muscle cells; actives raise or lower the signal.

Read-out in test [14]: Macrophage colony-stimulating factor (MCSF), CSF1 (gene 1435)
The experiment in a line: BSK_CASM3C_MCSF: BioMAP Diversity Plus: CASM3C Assay for Macrophage colony-stimulating factor (MCSF) Biomarker Activity (AID 2283044).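 Also: M-CSF protein amount quantified by ELISA after 24 h exposure.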 Conditions: primary human coronary artery smooth muscle cells; actives raise or lower the signal.

Read-out in test [15]: Low-density lipoprotein receptor (LDLR), LDLR (gene 3949)
The experiment in a line: BSK_CASM3C_LDLR: BioMAP Diversity Plus: CASM3C Assay for Low-density lipoprotein receptor (LDLR) Biomarker Activity (AID 2283045).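 Also: LDLR protein level on the cell surface quantified by ELISA.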 Conditions: primary human coronary artery smooth muscle cells; actives raise or lower the signal.

Read-out in test [16]: Monocyte Chemoattractant Protein-1 (MCP1), CCL2 (gene 6347)
The experiment in a line: BSK_CASM3C_MCP1: BioMAP Diversity Plus: CASM3C Assay for Monocyte Chemoattractant Protein-1 (MCP1) Biomarker Activity (AID 2283046).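 Also: MCP-1 level quantified by ELISA 24 h after dosing.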 Conditions: primary human coronary artery smooth muscle cells; actives raise or lower the signal.

The nature of test [17]: BSK_CASM3C_Proliferation: Cell Proliferation Assessment in the BioMAP Diversity Plus: CASM3C Assay (AID 2283047).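 Also: sulforhodamine B total protein stain as relative cell number at 560 nm; sub-confluent cells exposed 48 h before staining; fitted both ways against DMSO so gain or loss of cell number.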 Conditions: primary human coronary artery smooth muscle cells.
Read-out in test [18]: Monokine induced gamma interferon (MIG), CXCL9 (gene 4283)
The experiment in a line: BSK_CASM3C_MIG: BioMAP Diversity Plus: CASM3C Assay for Monokine induced gamma interferon (MIG) Biomarker Activity (AID 2283048). Conditions: primary human coronary artery smooth muscle cells; actives raise or lower the signal.

Read-out in test [19]: serum amyloid A (SAA), SAA1 (gene 6288)
The experiment in a line: BSK_CASM3C_SAA: BioMAP Diversity Plus: CASM3C Assay for serum amyloid A (SAA) Biomarker Activity (AID 2283049).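 Also: SAA protein level quantified by ELISA.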 Conditions: primary human coronary artery smooth muscle cells; actives raise or lower the signal.

Read-out in test [20]: Plasminogen activator inhibitor-1 (PAI1), SERPINE1 (gene 5054)
The experiment in a line: BSK_BE3C_PAI1: BioMAP Diversity Plus: BE3C Assay for Plasminogen activator inhibitor-1 (PAI1) Biomarker Activity (AID 2283037). Conditions: primary human bronchial epithelial cells; actives raise or lower the signal. The essentials:
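Primary human lung bronchial epithelial cells; chemical dosing; 24 h; PAI-1 measured by ELISA; bidirectional fit referenced to DMSO as negative control.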

Consider `CCC(=O)OCC=Cc1ccccc1`, for which the outcome in test [1], in test [2], in test [3], in test [4], in test [5] and in test [6] was inactive. Also, the result in [7], in test [8], in [9], in [10], in test [11] and in test [12] was inactive. The result in test [13], in test [14], in test [15], in test [16], in test [17] and in [18] was inactive. Moreover, the result in test [19] was inactive.

In the case of `CCCO[Si](OCCC)(OCCC)OCCC`, the outcome in test [1], in test [2], in test [3], in test [4], in [5] and in [6] was inactive. Moreover, the result in test [20], in [8], in test [9], in test [10], in test [11] and in test [12] was inactive. Besides, the result in test [13], in [14], in test [15], in [16], in [17] and in test [18] was inactive. For the same compound, the result in [19] was inactive.

Consider `CCOC(=O)C=Cc1ccccc1`, for which the result in test [1], in test [2], in test [3], in test [4], in test [5] and in test [6] was inactive. In addition, the result in [7], in test [8], in [9], in test [10], in test [11] and in [12] was inactive. Also, the result in [13], in test [14], in test [15], in test [16], in [17] and in test [18] was inactive. The outcome in test [19] was inactive.

Take `CC(C)(C)c1cccc(O)c1`: the result in [1], in test [2], in test [3], in [4], in [5] and in test [6] was inactive. Further, the outcome in test [7], in [8], in test [9], in test [10], in test [11] and in test [12] was inactive. The result in test [13], in [14], in test [15], in test [16], in test [17] and in [18] was inactive. Also, the outcome in test [19] was inactive.

Regarding `CCCCCCCCCC(=O)OCC`, the AC50 in test [1] is 20 µM (active); in test [4], 31.7 µM (active); in test [5], 20 µM (active); in [7], 20 µM (active); in [10], 31.8 µM (active); in [11], 20 µM (active). Besides, the AC50 in [12] is 37 µM (active); in test [13], 32.5 µM (active); in test [14] it was 31.4 µM (active); in test [15], 36.4 µM (active); in test [16] it was 31.9 µM (active); in [17], 20 µM (active). In addition, the AC50 in [18] was 31.5 µM (active); in [19], 31.8 µM (active). Besides, the outcome in [2], in [3], in [6], in test [8] and in test [9] was inactive.

As for `CCn1cc(C(=O)O)c(=O)c2ccc(C)nc21`, the result in test [1], in test [2], in test [3], in test [4], in test [5] and in test [6] was inactive. The result in [8], in test [9], in test [10], in test [11], in test [12] and in test [13] was inactive. The result in test [14], in test [15], in test [16], in [17], in [18] and in test [19] was inactive.

Source of the values: PubChem BioAssay (EPA / NIEHS).
